According to PubChem BioAssay AID588358 (NMMLSC, 2011):
The whole screen tested about 310,000 compounds, of which about 1,500 (0.48%) were called active.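 The calls were made as follows: active = binding more than 3 SD below its plate's average and above zero; inconclusive = below that plate limit but binding exactly zero; inactive = the rest.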 The list comes from a sample in which actives are over-represented; it also holds similar structures and randomly drawn compounds.

biological target: Desmoglein-3 (Homo sapiens) (UniProt P32926); experiment: inhibitors of pemphigus antibody binding to DSG3, primary screen, biochemical, bead-based, flow cytometry, scFv-GFP (AID 588358); conditions: DSG3-coupled beads, scFv-anti-DSG3-GFP binding, at 10 µM, stronger effect = lower value;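 also: hits lower antibody fragment binding to DSG3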
Sequence (P32926 whole entry, looked up, the tested form may be a part): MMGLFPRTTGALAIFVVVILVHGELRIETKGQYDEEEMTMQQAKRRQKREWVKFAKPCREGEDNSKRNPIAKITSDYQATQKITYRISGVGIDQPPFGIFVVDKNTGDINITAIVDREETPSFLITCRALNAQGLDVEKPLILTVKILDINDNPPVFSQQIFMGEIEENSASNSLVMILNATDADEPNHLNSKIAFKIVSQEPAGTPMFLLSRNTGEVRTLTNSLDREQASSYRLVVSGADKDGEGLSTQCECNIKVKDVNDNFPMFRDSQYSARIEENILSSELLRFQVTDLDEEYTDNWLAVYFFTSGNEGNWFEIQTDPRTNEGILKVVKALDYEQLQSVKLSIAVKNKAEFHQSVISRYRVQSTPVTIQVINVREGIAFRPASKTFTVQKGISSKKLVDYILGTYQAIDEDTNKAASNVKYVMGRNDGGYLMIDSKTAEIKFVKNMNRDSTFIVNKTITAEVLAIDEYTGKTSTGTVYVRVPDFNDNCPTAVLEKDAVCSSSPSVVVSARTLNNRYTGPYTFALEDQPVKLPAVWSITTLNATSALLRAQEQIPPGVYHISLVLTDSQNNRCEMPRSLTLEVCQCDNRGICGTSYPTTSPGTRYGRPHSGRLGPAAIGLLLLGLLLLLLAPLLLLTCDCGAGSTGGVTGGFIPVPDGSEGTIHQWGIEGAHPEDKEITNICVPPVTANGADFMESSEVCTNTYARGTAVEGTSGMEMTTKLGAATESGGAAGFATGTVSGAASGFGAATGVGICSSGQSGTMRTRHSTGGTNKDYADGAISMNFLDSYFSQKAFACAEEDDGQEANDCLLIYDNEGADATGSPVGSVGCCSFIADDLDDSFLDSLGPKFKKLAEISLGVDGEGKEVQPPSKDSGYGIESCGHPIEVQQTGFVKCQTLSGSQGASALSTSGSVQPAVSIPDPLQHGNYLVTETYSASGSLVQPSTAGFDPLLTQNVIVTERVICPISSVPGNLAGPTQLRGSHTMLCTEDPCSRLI

Binding (percent of control), inactive:
COc1ccc(C(CNC(=O)CSc2ccccc2)N2CCOCC2)cc1 (stereo unspecified) 100%
COc1cc(/C=N\NC(=O)c2nonc2N)c(OC)cc1Br 89.4%
CC(C)[C@H](NC(=O)c1ccccc1F)C(=O)Nc1cccc(S(=O)(=O)N2CCOCC2)c1 107%
Cc1cnc(C(=O)OCC(=O)NCCCc2ccccc2)cn1 104%
CCCCN(C(C)=O)c1ccc2c(c1)C1CC2CCN1Cc1ccccc1 (stereo unspecified) 101%
O=C(c1cccnc1)N(Cc1ccccc1)C(=O)c1cccnc1 86.3%
O=c1ccc(-c2ccc(S(=O)(=O)Nc3ccccc3)o2)n[nH]1 110%
C#CCOc1ccc(/C=C2/C(=O)ON=C2C)cc1OCC 111%
CCOC(=O)c1c(NC(=S)SC)sc(C(=O)N2CCc3ccccc3C2)c1C 100%
Cc1nn(CC(=O)Nc2ccc(F)cc2)c(=O)c2ccccc12 105%
COc1ccc(NC(=O)CN(C)C(=O)c2cc(-c3ccc(C)o3)nc3ccccc23)cc1 96.9%
COc1ccc(S(=O)(=O)N2CCCC(C(=O)Nc3ccc(NC(=O)c4ccccn4)cc3)C2)cc1 (stereo unspecified) 101%
O=C(NNC(=O)c1cccnc1)Nc1ccccc1 103%
COc1cc(/C=C2/C(=O)NN(c3cccc(Cl)c3)C2=O)cc(Br)c1O 233%
O=C(COC(=O)/C=C/c1ccc(Cl)cc1)NC1CCS(=O)(=O)C1 (stereo unspecified) 107%
O=[N+]([O-])c1ccc(N/N=C/c2ccccc2)cc1 102%
CC(=O)Nc1c(-c2ccc(C)cc2)nc2ccc(Cl)cn12 98.5%
CCc1noc(C)c1C(=O)OCC(=O)c1ccc(NC(=O)CC(C)C)cc1 106%
COC(=O)[C@H]1C[C@H](OC(=O)NCc2ccccc2)[C@@]2(O)CN(S(=O)(=O)c3ccc(C)cc3)CC2[C@H]1C(=O)OC (stereo partly specified) 110%
C[C@H](O)[C@@H]1C(=O)N2CCc3c([nH]c4ccccc34)[C@@H]2C[C@@H]1N(C)C(=O)Nc1ccc(F)cc1 109%
O=C(C1=C(O)C(=O)N(Cc2ccccc2)C1c1ccco1)c1ccco1 (stereo unspecified) 108%
Cc1ccc(NC(=O)c2sc3nc(N)c(C#N)cc3c2N)cc1 99.5%
C=CCn1c2ccccc2c2nnc(SC(CC)C(=O)Nc3nc(C)c(C(=O)OCC)s3)nc21 (stereo unspecified) 93.3%
CC(OC(=O)c1cccc(S(=O)(=O)N2CCOCC2)c1)C(=O)NCC1CCCCC1 (stereo unspecified) 106%
Cc1ccc(S(=O)(=O)c2nc(NCCCn3ccnc3)sc2Cl)cc1 98.5%
O=C(CCCN1C(=O)C(c2ccccc2)Oc2cccnc21)Nc1ccccc1Br (stereo unspecified) 105%
COc1ccc(-c2noc(CNC(=O)C(C)Oc3ccccc3)n2)cc1 (stereo unspecified) 109%
CCOC(=O)c1c(CN2CCOCC2)n(-c2ccccc2)c2ccc(O)cc12 107%
CCCCCCCCC(=O)NCCOc1ccccc1 96.9%
CNC(=O)c1ccc(CN(C)C(=O)c2cc(C3CC3)nc3c2cnn3C(C)C)cc1 105%
C#Cc1cc(N2CCN(C(=O)c3ccoc3)CC2)n2nc(-c3cccc(Cl)c3)cc2n1 96%
O=C(NCCN1CCOCC1)c1ccc2c(c1)N(Cc1cccc(Cl)c1)C(=O)c1ccccc1S2(=O)=O 95.8%
CC1=C(C(=O)Nc2cccc(C(=O)NCC(C)c3ccccc3)c2)SCCO1 (stereo unspecified) 106%
CCCCCC(=O)N1C[C@H](O)[C@@H](n2cc(COC(=O)c3ccccc3)nn2)C[C@@H]1c1ccc(C)cc1 102%
NC(=S)NN=Cc1ccc(OC(=O)COc2cc(Cl)c(Cl)cc2Cl)cn1 102%
O=C(c1ccco1)N1CCN(Cc2cccc(C(F)(F)F)c2)CC1 107%
O=C(O)C#Cc1cccc2ccccc12 97.7%

Binding (percent of control), active:
Cc1ccc2c(cnn2C(=O)CCC(=O)NC2CCCC2)c1 53%
CCOC(=O)c1c(S(=O)(=O)Nc2cccc(Cl)c2)c(C)n(C)c1C 52%
Cc1ccc(S(=O)(=O)NCCNC(C)c2ccc(Br)cc2)cc1 (stereo unspecified) -19.8%
CC(=O)Nc1cccc(Nc2nc(-c3cccs3)nc3ccccc23)c1 64.6%
CC(=O)c1c(C)n(-c2ccc(C)cc2)c2ccc(O)cc12 61.8%
Cc1cc(C)n(-c2ccc(Cl)c(C(=O)O)n2)n1 56.1%
NC(=O)c1c(NC(=O)c2ccccc2)sc2c1CCCC2 63.6%
CC1CCCN(S(=O)(=O)c2ccc(-c3ccc(=O)[nH]n3)o2)C1 (stereo unspecified) 49%
C#CCOc1ccc(/C=C2/C(=O)NN(c3ccccc3)C2=O)cc1OC 81.6%
